Among the data in PubChem BioAssay (NCI) are growth values, retold here.

Holding throughout (test): NCI-60 one-dose screen, 48 h (100 = growth as untreated, 0 = no growth, -100 = all killed)
Conditions in all cases: 10 µM unless noted

Assay [1] deals with SK-MEL-2 melanoma.
Assay [2] relates to EKVX NSCLC.
For assay [3], the system named is SN12C renal.
Assay [4] concerns UO-31 renal.
Assay [5] relates to TK-10 renal.
Assay [6] deals with ACHN renal.
Assay [7] concerns CAKI-1 renal.
Assay [8] deals with A498 renal.
Assay [9] concerns CCRF-CEM leukemia.
For assay [10], the system named is MOLT-4 leukemia.

The panel holds about 83,000 compounds, 20% with a hit somewhere; the sample as a whole holds those more often.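 Plates (96-well) were seeded with cells, treated with compound at one concentration, and incubated for 48 hours before percent growth was determined.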 Unmarked numbers belong to inactive results. Calls of active or inactive are those of the source. How the source made its calls: active means growth percent below 10; inactive means the rest.

`O=C(Cn1cc[n+](CC(=O)c2ccc(-c3ccccc3)cc2)c1)Nc1cccc2cccnc12`: the growth in assay [1] is 83%; in [2] it was 86.8%; in assay [3], 75.9%; in assay [4] it was 94.3%; in assay [5], 119%; in assay [6] it was 105%. In addition, the growth in [7] is 102%; in [8], 88.6%; in assay [9], 64.9%; in [10], 73.5%.

Regarding `Cc1cc(-c2ccc(Cl)cc2)n(Cc2nnc(SCC(=O)Nc3ccc(S(N)(=O)=O)cc3)n2C2CCCCC2)n1`, the growth is 106% in [1]; 103% in [2]; 105% in assay [3]; 82.3% in assay [4]; 106% in [5]; 104% in [6]. The growth is 99.4% in assay [7], 111% in assay [8], 114% in assay [9] and 141% in assay [10].

On to `CC(=O)N1N=C(c2cccc(-n3cccc3)c2)CC1c1cccc(F)c1` (stereo unspecified), for which the growth was 103% in assay [1]; 95.7% in assay [2]; 97.1% in assay [3]; 75.4% in assay [4]; 123% in assay [5]; 101% in assay [6]. Further, the growth was 86.5% in assay [7], 101% in [8], 94.4% in [9] and 90.3% in [10].

Consider `Brc1ccccc1/C=N/Nc1nc(N/N=C/c2ccccc2Br)nc(N2CCOCC2)n1`, for which the growth in assay [1] was 96.3%; in [2] it was 80.2%; in assay [3] it was 98.8%; in [4], 78.6%; in assay [5] it was 99.4%; in [6], 93.6%. Also, the growth in [7] was 109%; in [8], 50.2%; in assay [9] it was 80.1%; in assay [10], 72.6%.

Consider `COc1cc(OC)cc(C(=O)Nc2sc3c(c2C(N)=O)CCC(=O)C3)c1`, for which the growth in assay [1] was 86.8%; in assay [2] it was 89%; in assay [3], 50.9%; in assay [4], 67.5%; in assay [5], 66.5%; in assay [6], 38.6%. For the same compound, the growth in [7] is 10.6%; in assay [8], 82.6%; in assay [9] it was 8.55% (active).

Turning to `Cc1ccc(-c2cc3nc(C(Cl)Cl)nc(-c4ccco4)n3n2)cc1`, the growth in [1] was 83.2%; in assay [2], 5.4% (active); in assay [3], 66.4%; in assay [4], 33.6%; in assay [5] it was 29.2%; in [6], -19.9% (active). Also, the growth is -5.91% (active) in [7], -29.1% (active) in assay [8], 89.3% in assay [9] and 94.2% in assay [10].

As to `CCN1CCN(C(=O)[C@]23CCC(C)(C)C[C@H]2C2=CC[C@@H]4[C@@]5(C)Cc6c([nH]c7ccccc67)C(C)(C)[C@@H]5CC[C@@]4(C)[C@]2(C)CC3)CC1`, the growth in [1] is 104%; in [2], 90%; in [3], 81.7%; in assay [4] it was 75.8%; in [5], 119%; in assay [6], 85%. The growth was 65% in assay [7], 97.5% in [8] and 80% in [9].

In the case of `COc1ccc(-c2cc(-c3ccc(Cl)cc3)c(C#N)c(=O)n2Cc2ccc(C(=O)O)cc2)cc1`, the growth is 61.9% in [1]; 98.2% in [2]; 103% in [3]; 68.1% in [4]; 116% in [5]; 102% in assay [6]. Besides, the growth in assay [7] is 70.3%; in assay [8], 83%; in [9], 30.7%; in assay [10], 53.1%.

For `CC[C@H](CO)Nc1ccc2ncc(C#Cc3cncc(C(=O)Nc4ccc(CN5CCN(C)CC5)c(C(F)(F)F)c4)c3)n2n1`, the growth in assay [1] is -97.7% (active); in [2], -64.3% (active); in [3], -65.1% (active); in [4], -83.3% (active); in assay [5], -57% (active); in assay [6], -98.6% (active). Also, the growth is -79.7% (active) in assay [7], -99.4% (active) in assay [8], 1.55% (active) in assay [9] and -3.11% (active) in [10].

On to `COc1ccc(-n2c(/C=C3\C(=O)Nc4ccccc43)ccc2CO)cc1`, for which the growth was 104% in assay [1]; 94.7% in [2]; 104% in assay [3]; 74.1% in assay [4]; 105% in assay [5]; 93.6% in [6]. Also, the growth in assay [7] was 84.6%; in assay [8], 107%; in assay [9], 97.8%; in assay [10], 90.2%.

Turning to `Cc1ccc(C2=Nn3c(nnc3-c3ccccc3)SC2)cc1`, the growth in assay [1] was -14.8% (active); in assay [2], 39.3%; in assay [3] it was 47.5%; in assay [4], 43.1%; in [5], 48.3%; in [6] it was 52.1%. Besides, the growth was 34.4% in [7], -12.4% (active) in [8], 23.6% in assay [9] and 44.4% in assay [10].

For the compound `COc1cc2nc(Cl)nc(Nc3cccc(C4=Nc5c(N)nc(N)nc5NC(c5ccc(Br)cc5)C4)c3)c2cc1OC` (stereo unspecified), the growth in assay [1] is 94.2%; in assay [2], 97.1%; in assay [3], 99%; in [4], 92.9%; in [5], 114%; in [6], 101%. The figures for the growth in [7], in assay [8] and in assay [9] were 90.3%, 90.6% and 10.9%, respectively.

Take `O=c1c2ccccc2nc(COc2ccccc2)n1NS(=O)(=O)c1ccc(Cl)cc1`: the growth in assay [1] was 74.7%; in assay [2], 74.8%; in [3], 76.6%; in [4] it was 62.7%; in assay [5] it was 153%; in assay [6], 92.8%. Besides, the growth in assay [7] is 73.1%; in assay [8], 63.3%; in assay [9] it was 97%; in assay [10] it was 69.5%.

For the compound `C#Cc1nc(C(=O)NCCC(=O)Nc2ccc(NC(=O)c3ccc(/C=C/C(=O)c4nccn4C)cc3)cc2)cs1`, the growth was 100% in [1]; 65.3% in assay [2]; 14.4% in assay [3]; 30.7% in assay [4]; 69.9% in assay [5]; -67.5% (active) in assay [6]. The growth in [7] was 38.9%; in [8], 90.5%; in assay [9], -21.2% (active); in assay [10] it was 19.9%.

As to `COc1ccc2c(c1)Oc1nc(N)c(C#N)c(N)c1C2Sc1ccc(C)cc1` (stereo unspecified), the growth in assay [1] is -36.4% (active); in [2], 19.3%; in assay [3] it was 0.951% (active); in [4] it was -81.6% (active); in [5], -23.4% (active); in [6] it was -96.9% (active). The growth in [7] was -7.52% (active); in [8], 33.4%; in assay [9] it was -16.1% (active); in [10] it was -12.9% (active).

Regarding `CCc1cccc2c3c(sc12)C(c1ccc(OC)cc1)C(C#N)=C(/N=C/c1ccc(Cl)cc1)O3` (stereo unspecified), the growth was -27.5% (active) in [1]; 47.6% in [2]; 41.8% in assay [3]; 37.8% in assay [4]; 80.7% in assay [5]; 43% in assay [6]. In addition, the growth in assay [7] was 42.1%; in assay [8], -7.61% (active); in [9], 16.3%; in [10], 22.5%.

Take `CC(=O)c1cc(C(=O)N2c3ccccc3Sc3ccccc32)n2ccc3ccccc3c12`: the growth in assay [1] is -77.5% (active); in assay [2], 61.3%; in assay [3], 67.6%; in [4], 42.8%; in assay [5], 98.4%; in assay [6], 42.5%. For the same compound, the growth in assay [7] is 39.8%; in assay [8], 12.9%; in [9], 28%; in [10], 49.1%.

With `C[C@H]1c2[nH]c3ccccc3c2C[C@H]2C(=O)N(CCCCCCC(=O)NO)CC(=O)N21`, the growth is 76.3% in [1]; 85.3% in [2]; 88.5% in assay [3]; 83.3% in assay [4]; 90.3% in [5]; 90.1% in [6]. Besides, the growth in assay [7] was 87.8%; in assay [8], 83.2%; in [9], 36.9%; in assay [10], 52.3%.

As for `COC(=O)C1(C)CCC[C@]2(C)[C@H]3C[C@H]4C(C(C)C)=C[C@]3(CC[C@@H]12)[C@H]1[C@@H]4[C@@H](OC(=O)c2ccco2)CC[C@@H]1OC(=O)c1ccco1` (stereo partly specified), the growth was 107% in assay [1]; 99.1% in assay [2]; 101% in assay [3]; 101% in [4]; 105% in [5]; 112% in assay [6]. Besides, the growth in assay [7] is 95.8%; in assay [8], 115%; in assay [9], 105%; in assay [10], 103%.

For the compound `Cc1nc(-c2ccccc2O)ccc1C(=O)N=Nc1c(O)[nH]c2ccc(Br)cc12`, the growth is 104% in [1]; 79.6% in [2]; 95.1% in [3]; 73% in assay [4]; 167% in assay [5]; 91.5% in [6]. Also, the growth in assay [7] was 84.6%; in assay [8] it was 101%; in assay [9] it was 86.1%; in [10] it was 102%.

For `CCNC(=O)N1CCc2cc(OC)c(OCCc3ccc(OC)nc3)cc2C1c1ccc(C)cc1C` (stereo unspecified), the growth in assay [1] is 1.68% (active); in assay [2], 39.3%; in assay [3], 30.5%; in [4] it was 28.5%; in [5], 44.8%; in assay [6] it was 25%. Further, the growth is 18.1% in [7], -12.2% (active) in assay [8], 27% in [9] and 22.6% in [10].

As to `COc1cc2nc(Cl)nc(Nc3cccc(C4=Nc5c(N)nc(N)nc5NC(c5ccc(F)cc5)C4)c3)c2cc1OC` (stereo unspecified), the growth is 86% in assay [1]; 89.6% in assay [2]; 81.9% in assay [3]; 91.8% in assay [4]; 112% in assay [5]; 97.3% in assay [6]. For the same compound, the growth in [7] was 88.8%; in [8] it was 77.9%; in assay [9], 5.4% (active).

`CCO/C=N/C1=C(C#N)C(c2ccc(F)cc2)c2sc3c(C)cccc3c2O1` (stereo unspecified): the growth was 42.7% in assay [1]; 44.6% in assay [2]; 17.3% in assay [3]; 27.9% in assay [4]; 66.4% in assay [5]; 23.1% in assay [6]. Further, the growth is 28.4% in assay [7], -0.888% (active) in assay [8], 21.1% in [9] and 23.1% in [10].

With `NC(N)=Nc1ccc(Oc2cccc(Nc3ccc(Cl)c(C(F)(F)F)c3)c2)cc1`, the growth in assay [1] was 83.7%; in assay [2], 36.1%; in assay [3] it was 27.1%; in assay [4], 76.2%; in assay [5], 82.6%; in assay [6], 74%. For the same compound, the growth in assay [7] was 39.8%; in [8] it was 36.7%; in assay [9], 17.5%; in assay [10], 17.8%.
